Test results taken from PubChem BioAssay (NCI).
The panel holds about 83,000 compounds, 20% with a hit somewhere; the sample as a whole holds those more often.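 In brief: 96-well plates, 48 h treatment, single concentration, percent growth endpoint.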 Active and inactive are the calls of the source.

test system: HOP-92 NSCLC; experiment: NCI-60 one-dose screen, 48 h (100 = growth as untreated, 0 = no growth, -100 = all killed); conditions: 10 µM unless noted
Experimental: Growth inhibition of the HOP-92 human Non-Small Cell Lung tumor cell line is measured as a screen for anti-cancer activity. Cells are grown in 96 well plates and exposed to the test compound for 48 hours. Compounds are tested at a single concentration, which is 10^-5 M for most compounds. The reported endpoint is percent growth (GI% or GIPRCNT), where numbers from 0 - 100% represent growth inhibition, and numbers from -100% - 0 represent cell death. For example, a value of 40 represents 60% growth inhibition. A value of 0 means no net growth occurred over the course of the experiment. A value of -40 indicates 40% of cells at the beginning of the experiment died by the end of the experiment. A value of -100 means all cells are dead at the end of the experiment.
NCI-60 Human Tumor Cell Lines Screen was performed using the standard one-dose NCI protocol, which is described in more detail at https://dtp.cancer.gov/discovery_development/nci-60/default.htm.
Compounds with GIPRCNT values below 10 were considered active. Activity score was based on GIPRCNT using the following formula: […]
Score is 0 for GIPRCNT values of 100 or above, 50 for GIPRCNT values of 0, and 100 for GIPRCNT values of -100.

| Compound | growth |
| --- | --- |
| CCCCCOc1ccc(/C=N/Nc2cc(C)nc3ccc(Cl)cc23)cc1 | 56.7% (inactive) |
| Cc1cccc(NC(=O)Nc2ccc(-n3cnc4cc(-c5ccc(O)cc5)ccc43)cc2)c1 | 81.1% (inactive) |
| COc1cc(CC(=O)c2ccc(O)c(OC)c2)ccc1O | 84.5% (inactive) |
| COc1ccc(C(=O)C2C(C#N)C(C#N)C3C=Cc4ccccc4N32)cc1 (stereo not given) | 84.1% (inactive) |
| CN1CCN(c2ccc(NC3=C(Cl)C(=O)c4ncccc4C3=O)cc2C(F)(F)F)CC1 | -76.4% (active) |
| COc1ccc(C(=O)c2nc3ccccc3n2CC(=O)c2ccc(Cl)cc2)cc1 | 54.4% (inactive) |
| Cc1nc2ccc(Cl)cn2c1-c1nnc(SCc2ccc([N+](=O)[O-])cc2)o1 | 48.3% (inactive) |
| O=S(=O)(NCCCNc1nccc(-c2c(-c3cccc(F)c3)nc3sccn23)n1)c1cccc2ccccc12 | 94.6% (inactive) |
| [O-][n+]1c(Cl)cc(Cl)c2ccccc21 | 89.4% (inactive) |
| C=C1C(=O)O[C@H]2[C@H]1CC/C(COC(=O)NCc1c[nH]c3ccc(Cl)cc13)=C\CC[C@@]1(C)O[C@@H]21 | -35.7% (active) |
| CCOC(=O)c1cc(C(=O)c2ccc(OC)c(OC)c2)n2ccc(/C=C/c3cc[n+](CC(=O)c4ccc(OC)c(OC)c4)cc3)cc12 | 110% (inactive) |
| NC(=NCc1ccccc1)C(N=Nc1ccccc1)C(=O)NCc1ccccc1 (stereo not given) | 99% (inactive) |
| Fc1ccc(-c2cn3c(nc4ccccc43)c(-c3ccccc3)n2)cc1 | 68.7% (inactive) |
| COc1ccc(/C=C2\COc3ccc(-c4ccccc4)cc3C2=O)c(OC)c1 | 109% (inactive) |
| COc1ccc(-c2nc3sccn3c2/C=C/C(=O)c2ccc3c(c2)OCO3)cc1 | 82.8% (inactive) |
| CN(C)CCn1c2ccc(Br)cc2c2nc3ccccc3nc21 | 49.6% (inactive) |
| O=C(Nc1ccc(-c2ccc3c(c2)NC(=O)/C3=C\c2ccc[nH]2)cc1)NC1CC1 | 125% (inactive) |
| OC(c1cccc(C(F)(F)F)c1)c1cnccc1NC1CCCCC1 (stereo not given) | 45.4% (inactive) |
| Oc1c(Cl)cc(Cl)c(Cl)c1CNCCNCc1c(O)c(Cl)cc(Cl)c1Cl | 27.8% (inactive) |
| CSc1nc2sc3cccc(Cl)c3n2c(=N)c1C#N | 82.4% (inactive) |

| Compound | growth |
| --- | --- |
| CC/C(=C\c1ccc(OC)cc1)C(=O)c1ccc(OC)cc1 | 85.2% (inactive) |
| OCc1cnccc1NCCCCOc1ccc(Oc2ccccc2)cc1 | 43% (inactive) |
| C#CCNC(=O)[C@H](Cc1ccccc1)NC(=O)[C@]12CC[C@@H](C(=C)C)[C@@H]1[C@H]1CC[C@@H]3[C@@]4(C)CCC(=O)C(C)(C)[C@@H]4CC[C@@]3(C)[C@]1(C)CC2 | 66% (inactive) |
| CC(=O)[C@@H]1CC[C@]2(CO)CC[C@]3(C)[C@H](CC[C@@H]4[C@@]5(C)CCCNC(C)(C)[C@@H]5CC[C@]43C)[C@@H]12 | 88.7% (inactive) |
| CCN1CCN(CCNc2nccc(-c3c(-c4cccc(OC)c4)nc4occn34)n2)S1(=O)=O | 84.5% (inactive) |
| O=C(O)c1ccc(-c2nn(-c3ccc(C(F)(F)F)cc3)cc2CNc2ccc(Oc3ccccc3)cc2)cc1 | 93.3% (inactive) |
| O=S(=O)(NCCNc1nccc(-c2c(-c3cccc(F)c3)nc3sccn23)n1)c1ccc(Cl)cc1 | 76.6% (inactive) |
| O=C(c1nnc(Nc2ccccc2Br)o1)c1c[nH]c2ccccc12 | 97.9% (inactive) |
| O=C(NO)c1ccc(-n2nc(-c3ccccc3)c3ccccc32)cc1 | 62.9% (inactive) |
| O=C(C[n+]1cccc2ccccc21)c1ccc(O)c(O)c1 | 73.2% (inactive) |
| Cn1c(N2NC(=O)C(N=Nc3ccc(S(N)(=O)=O)cc3)C2=O)nc(-c2ccco2)c(C#N)c1=O (stereo not given) | 32.3% (inactive) |
| N#CC1=C(/N=C/c2ccccc2)Oc2c(ccc3ccccc23)C1c1ccc([N+](=O)[O-])cc1 (stereo not given) | 88.5% (inactive) |
| CCCCCCCCO/N=C\c1c2c(O)c3c(O)c(C)c4c(c3c1O)C(=O)C(C)(O/C=C\C(OC)C(C)C(OC(C)=O)C(C)C(O)C(C)C(O)C(C)/C=C\C=C(\C)C(=O)N2)O4 (stereo not given) | -4.97% (active) |
| CCOC(=O)c1cc(C(=O)c2cc(OC)cc(OC)c2)n2ccc3ccccc3c12 | 111% (inactive) |
| Nc1c(C(=O)Nc2ccnc3ccccc23)sc2nc3c(cc12)CN(Cc1ccccc1)CC3 | 66.7% (inactive) |
| Cc1nc2sccn2c1-c1nc2sccn2c1/C=C1/C(=O)Nc2ccccc21 | 4.55% (active) |
| COc1cc(C(=O)Nc2cc3c(cc2Oc2cc(C)cc(C)c2)C(=O)N(C)[C@@H](CC(=O)N(C)O)C(=O)N3)c(Br)c(OC)c1OC | -16.4% (active) |
| COc1ccccc1/C(C)=N/NC(=O)CSc1nc2ccccc2c(=O)n1Cc1ccc(S(N)(=O)=O)cc1 | 105% (inactive) |
| COc1ccc(C(=O)C2C(C#N)C(C#N)C3c4ccccc4C=CN23)cc1 (stereo not given) | 85.9% (inactive) |
| Oc1cccc(CCc2ccc(Oc3cc(CCc4cccc(O)c4)cc(O)c3O)cc2)c1 | 53.5% (inactive) |
